The nature of assay [1]: qHTS assay to identify small molecule agonists of the RXR signaling pathway - cell viability counter screen (AID 1159529). Note: nearly all actives have a fitted effect of over 50% in size. Note: potency is the fitted concentration of half-maximal effect. In outline: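 Compounds dissolved in DMSO were pinned onto HEK 293T cells carrying a beta-lactamase reporter under RXR-alpha control and incubated 16 hr. Cytotoxicity was then quantified by CellTiter-Glo luminescence.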
Background: qHTS replaces the single test concentration by a dilution series.

The nature of assay [2]: qHTS assay to identify small molecule antagonists of the retinoic acid receptor (RAR) signaling pathway (AID 1159552; note: nearly all actives have a fitted effect of over 50% in size; note: potency is the fitted concentration of half-maximal effect). In outline:
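Test chemicals and DMSO controls were pin-transferred onto C3RL4 cells a day after seeding; retinol (1 uM final) followed at once. Luminescent reporter output was quantified after 6 hr of co-incubation and 30 min with detection reagent.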

Assay [3] can be described thus: qHTS assay to identify small molecule agonists of the retinoic acid receptor (RAR) signaling pathway (AID 1159553). Note: potency is the fitted concentration of half-maximal effect. In outline: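 C3RL4 cells carrying a RARE luciferase reporter were plated overnight at 37 C, then exposed to compounds in DMSO for 6 hr at 37 C and 5% CO2. Luminescence was read 30 min after luciferase reagent addition at room temperature.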
Assay [4] in a line: qHTS assay to identify small molecule antagonists of the estrogen related receptor (ERR) signaling pathway from Tox21 library - cell viability counter screen (AID 1224834). Note: nearly all actives have a fitted effect of over 30% in size. Note: potency is the fitted concentration of half-maximal effect. In outline:
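ERR reporter cells were plated 6 h before compound addition, then exposed to test compounds in DMSO for 17.5 h at 37 C. Viability was read as CellTiter-Fluor fluorescence after a 30-minute incubation at 37 C.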

Assay [5] has as its target Luciferin 4-monooxygenase (Photinus pyralis) (UniProt P08659). The assay can be described thus: qHTS assay to identify small molecule inhibitors of firefly luciferase (AID 1224835). Note: nearly all actives have a fitted effect of over 25% in size. Note: potency is the fitted concentration of half-maximal effect. In outline: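 Quantitative HTS format; KM concentrations of both substrates. Purified P. pyralis FLuc activity quantified from luminescence images.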
A short description of assay [6]: qHTS assay to identify small molecule agonists of the constitutive androstane receptor (CAR) signaling pathway - cell viability counter screen (AID 1224836). Note: nearly all actives have a fitted effect of over 45% in size. Note: potency is the fitted concentration of half-maximal effect. In outline: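 23 h treatment, 37 C, 5% CO2. Cell line: HepG2 stably expressing hCAR with a CYP2B6-2.2kb construct. Co-treatment: PK11195, 0.75 uM final. Read-out: CellTiter-Fluor fluorescence intensity.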
A short description of assay [7]: qHTS assay to identify small molecule antagonists of the constitutive androstane receptor (CAR) signaling pathway - cell viability counter screen (AID 1224837). Note: nearly all actives have a fitted effect of over 45% in size. Note: potency is the fitted concentration of half-maximal effect. The essentials: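 HepG2 cells stably expressing hCAR and a CYP2B6-2.2kb reporter were plated and pre-incubated 4 hr at 37 C/5% CO2, then given compounds at 15 concentrations plus 50 nM CITCO (final). After 23 hr, viability was read by CellTiter-Fluor fluorescence.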

The target in assay [8] is Nuclear receptor subfamily 1 group I member 3 (Homo sapiens) (UniProt Q14994). The assay can be described thus: qHTS assay to identify small molecule antagonists of the constitutive androstane receptor (CAR) signaling pathway (AID 1224838). Note: nearly all actives have a fitted effect of over 40% in size. Note: potency is the fitted concentration of half-maximal effect. The essentials: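 HepG2 cells stably co-transfected with hCAR and a CYP2B6-2.2kb luciferase reporter were seeded 4 h before compound addition at 15 concentrations. Cells were stimulated with 50 nM CITCO (final) for 24 h at 37 C; luciferase luminescence was then read.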

Assay [9] has the same target. Put plainly: qHTS assay to identify small molecule agonists of the constitutive androstane receptor (CAR) signaling pathway (AID 1224839). Note: nearly all actives have a fitted effect of over 15% in size. Note: potency is the fitted concentration of half-maximal effect. The essentials:
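Compounds tested at 15 concentrations on HepG2 cells stably harbouring hCAR and CYP2B6-2.2kb reporter constructs, co-treated with PK11195 (0.75 uM final), 24 h at 37 C; luminescent reporter signal quantified.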

Assay [10] is described as follows: qHTS assay to identify small molecule antagonists of the estrogen related receptor signaling pathway with the pleiotropic PPARgamma coactivator (PGC) from Tox21 10K library (AID 1224841; call rule not given here; note: actives are mostly falling curves and most rising ones were filed inactive; nearly all actives have a fitted effect of over 50% in size; note: potency is the fitted concentration of half-maximal effect). In outline:
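PGC/ERR reporter cells were seeded at 2,000 cells/well and held 6 hours at 37 C/5% CO2 before pin-tool addition of compounds in DMSO. After 18 hours at 37 C, One-Glo was added and luminescence read after 30 minutes at room temperature.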

Assay [11] can be described thus: qHTS assay to identify small molecule agonists of the estrogen related receptor signaling pathway with the pleiotropic PPARgamma coactivator (PGC) from Tox21 10K library (AID 1224842). Note: nearly all actives have a fitted effect of over 15% in size. Note: potency is the fitted concentration of half-maximal effect. In outline: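 PGC/ERR reporter cells (NTP line) were seeded 2,000 per well, rested 6 h at 37 C/5% CO2, then pin-dosed with compounds in DMSO for 18 h at 37 C; luciferase read by One-Glo luminescence after 30 min at room temperature.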

Assay [12] can be described thus: qHTS assay to identify small molecule antagonists of the estrogen related receptor signaling pathway with the pleiotropic PPARgamma coactivator (PGC) from Tox21 10K library - cell viability counter screen (AID 1224840; active = well fitted cell-killing curve with a large enough effect in the repeat runs, not every such curve was filed as active; note: nearly all actives have a fitted effect of over 40% in size; note: potency is the fitted concentration of half-maximal effect). The essentials:
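PGC/ERR cells were seeded at 2,000 cells/well and left 6 hours at 37 C/5% CO2 before pin-tool addition of compounds in DMSO. After 17.5 hours at 37 C, CellTiter-Fluor was added and fluorescence read 30 minutes later.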

Assay [13] deals with Thyrotropin receptor (Homo sapiens) (UniProt P16473). The assay can be described thus: qHTS assay to identify small molecule agonists of the thyroid stimulating hormone receptor (TSHR) signaling pathway (AID 1224843; calls by dose curve; note: nearly all actives have a fitted effect of over 45% in size). In outline:
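Cell line HEK293 with TSHR; density 800/well. Exposure 30 min RT. Readout HTRF cAMP (cAMP-d2/anti-cAMP-cryptate), 1 h RT before reading.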

Assay [14] in a line: qHTS assay to identify small molecule antagonists of the estrogen related receptor (ERR) signaling pathway (AID 1224819; note: potency is the fitted concentration of half-maximal effect; nearly all actives have a fitted effect of over 50% in size). The essentials:
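ERR reporter cells were plated at 2,000 cells/well and left 6 h at 37 C/5% CO2 before pin-tool transfer of compounds in DMSO. After 18 h at 37 C, One-Glo was added and luminescence was read 30 min later at room temperature.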

Assay [15] is described as follows: qHTS assay to identify small molecule agonists of the estrogen related receptor (ERR) signaling pathway (AID 1224820). In outline: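 Cells: ERR line from NTP, 2,000/well. Pre-incubation 6 h, 37 C/5% CO2. Compound (DMSO) pin transfer, 18 h 37 C. One-Glo, 30 min RT, luminescence.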
Assay [16] concerns estrogen-related receptor alpha (ERRalpha) with PGC-1alpha coactivator, human. The assay can be described thus: qHTS assay to identify small molecule antagonists of the estrogen related receptor signaling pathway with the pleiotropic PPARgamma coactivator (PGC) (AID 1224821; calls by dose curve). In outline: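 Luminescent read-out (One-Glo, 30 min at room temperature) following 18 h treatment of PGC/ERR cells at 37 C with compounds delivered in DMSO. Cells had settled 6 h at 37 C/5% CO2 before dosing.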

Assay [17] is described as follows: qHTS assay to identify small molecule agonists of the estrogen related receptor signaling pathway with the pleiotropic PPARgamma coactivator (PGC) (AID 1224823). In outline:
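Steps: plate PGC/ERR cells at 2,000 cells/well; incubate 6 h, 37 C/5% CO2; pin-transfer compounds (DMSO); incubate 18 h, 37 C; add One-Glo; 30 min RT; read luminescence.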

The nature of assay [18]: qHTS assay to identify small molecule antagonists of the retinoid acid receptor (RAR) signaling pathway - cell viability counter screen (AID 1159551). Note: nearly all actives have a fitted effect of over 35% in size. In outline: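 C3RL4 cells were seeded overnight at 37 C, then treated with compounds plus 1 uM (final) retinol for 6 h at 37 C. Viability was read as ATP by CellTiter-Glo luminescence after 30 min at room temperature.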

Several values for one entry are separate records, joined by “and”; a condition that tells them apart may be missing. Equal entries are not always repeated. Inconclusive results are not listed. Some structures have more than one record in an assay (separate samples or runs), and their calls can disagree. Activity calls are given as the source filed them. Unless noted, calls come from the whole dose curve; as a rule, active = well fitted curve in the direction sought with a large enough effect in the repeat runs; inconclusive = weak or mixed curves; inactive = no such curve, though single readings can be large; an effect the other way counts as inactive or inconclusive.

Sequence of Thyrotropin receptor (Homo sapiens) (P16473 whole entry, looked up): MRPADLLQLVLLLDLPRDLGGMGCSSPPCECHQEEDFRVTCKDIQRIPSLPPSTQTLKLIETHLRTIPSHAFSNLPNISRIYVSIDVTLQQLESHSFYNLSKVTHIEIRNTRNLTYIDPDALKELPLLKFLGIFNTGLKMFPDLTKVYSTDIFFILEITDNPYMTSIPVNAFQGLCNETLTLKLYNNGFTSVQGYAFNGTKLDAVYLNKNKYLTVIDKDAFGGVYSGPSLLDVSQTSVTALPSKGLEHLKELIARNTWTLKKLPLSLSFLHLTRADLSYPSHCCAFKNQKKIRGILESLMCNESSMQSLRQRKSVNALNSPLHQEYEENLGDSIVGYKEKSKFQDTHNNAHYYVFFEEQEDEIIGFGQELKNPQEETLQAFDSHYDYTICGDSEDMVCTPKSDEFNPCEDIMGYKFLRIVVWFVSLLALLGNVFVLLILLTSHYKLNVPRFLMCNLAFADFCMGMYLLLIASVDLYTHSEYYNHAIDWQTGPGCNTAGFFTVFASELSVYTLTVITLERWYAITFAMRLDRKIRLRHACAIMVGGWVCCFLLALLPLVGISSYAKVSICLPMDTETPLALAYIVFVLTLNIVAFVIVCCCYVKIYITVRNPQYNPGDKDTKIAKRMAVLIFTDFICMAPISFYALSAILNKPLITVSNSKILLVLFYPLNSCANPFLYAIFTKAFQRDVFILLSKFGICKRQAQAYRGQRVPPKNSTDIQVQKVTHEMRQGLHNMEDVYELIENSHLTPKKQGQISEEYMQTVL
Sequence of Nuclear receptor subfamily 1 group I member 3 (Homo sapiens) (Q14994 whole entry, looked up): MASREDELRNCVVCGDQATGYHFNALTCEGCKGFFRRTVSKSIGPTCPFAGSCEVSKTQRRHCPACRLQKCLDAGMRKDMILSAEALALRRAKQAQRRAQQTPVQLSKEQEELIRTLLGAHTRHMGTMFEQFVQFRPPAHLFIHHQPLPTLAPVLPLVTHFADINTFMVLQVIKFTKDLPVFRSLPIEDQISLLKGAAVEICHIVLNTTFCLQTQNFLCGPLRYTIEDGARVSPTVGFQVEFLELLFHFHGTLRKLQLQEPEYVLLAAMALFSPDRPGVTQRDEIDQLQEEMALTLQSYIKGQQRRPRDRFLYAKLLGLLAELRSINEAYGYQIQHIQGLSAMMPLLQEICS
Sequence of Luciferin 4-monooxygenase (Photinus pyralis) (P08659 whole entry, looked up): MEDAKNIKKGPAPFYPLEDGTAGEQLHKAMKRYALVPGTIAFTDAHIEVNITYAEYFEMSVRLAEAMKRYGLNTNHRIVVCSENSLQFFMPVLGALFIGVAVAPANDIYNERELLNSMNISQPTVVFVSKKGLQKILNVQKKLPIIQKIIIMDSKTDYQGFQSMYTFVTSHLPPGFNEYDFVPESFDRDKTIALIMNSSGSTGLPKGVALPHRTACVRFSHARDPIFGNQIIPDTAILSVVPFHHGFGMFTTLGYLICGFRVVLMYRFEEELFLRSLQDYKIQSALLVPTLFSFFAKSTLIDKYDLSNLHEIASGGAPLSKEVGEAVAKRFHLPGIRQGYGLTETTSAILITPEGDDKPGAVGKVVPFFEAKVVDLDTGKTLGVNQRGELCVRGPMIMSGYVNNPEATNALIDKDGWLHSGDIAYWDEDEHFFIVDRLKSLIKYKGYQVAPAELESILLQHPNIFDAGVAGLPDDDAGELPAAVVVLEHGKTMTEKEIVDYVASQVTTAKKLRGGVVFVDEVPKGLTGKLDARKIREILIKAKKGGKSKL

In the case of `Cc1cc(N=Nc2ccccc2C)ccc1N`, the Potency in assay [1] is 54.9 µM (active) and 43.6 µM (active); in assay [3] it was 864 nM (active) and 1.22 µM (active); in assay [4], 27.3 µM (active); in [5] it was 5.64 µM (active) and 6.33 µM (active); in assay [6], 17.2 µM (active) and 1.09 µM (active); in [7] it was 3.06 µM (active). Moreover, the Potency is 30.6 µM (active) and 48.6 µM (active) in assay [9]; 4.33 µM (active) and 2.43 µM (active) in assay [11]. The Potency result in assay [2], in [8] and in [10] was “inactive” throughout.
Regarding `Cc1cc(SCc2sc(-c3ccc(C(F)(F)F)c(F)c3)nc2C)ccc1OCC(=O)O`, the Potency in assay [1] was 19.5 µM (active); in [5], 44.8 µM (active). The Potency result in [2], in assay [3], in [6], in [7], in [8] and in assay [9] was “inactive” in each case. Further, the Potency result in assay [10] and in assay [11] was “inactive” throughout.
For the molecule `[CH3][Hg][Cl]`, the Potency in assay [1] was 6.15 µM (active); in [4], 60.9 µM (active); in [5], 5.62 µM (active); in assay [6] it was 24.3 µM (active); in assay [12] it was 38.5 µM (active). Further, the Potency entry in assay [2], in assay [9] and in [13] was “inactive” in each case.
Turning to `O=c1[nH]c2ccccc2n1C1CCN(CCCC(c2ccc(F)cc2)c2ccc(F)cc2)CC1`, the Potency in assay [1] was 21.9 µM (active) and 23.9 µM (active); in [2], 61.1 µM (active); in assay [14], 11.9 µM (active); in assay [16], 16.2 µM (active); in [4], 30.6 µM (active) and 26.6 µM (active); in assay [6], 54.5 µM (active). In addition, the Potency in [7] is 54.5 µM (active); in assay [12], 24.3 µM (active) and inactive; in assay [10] it was 27.3 µM (active) and 26.6 µM (active). For the same molecule, the Potency result in assay [3], in assay [5] and in assay [13] was “inactive” each time. For the same molecule, the molecule was called inactive in assay [15] and in assay [17].
`CC(C)C(=O)Cl`: the Potency entry in assay [1], in assay [18], in assay [4], in [5], in [6] and in assay [7] was “inactive” each time. Besides, the Potency result in assay [12], in assay [11] and in [13] was “inactive” in each case.
With `Clc1ccc(COC(Cn2ccnc2)c2ccc(Cl)cc2Cl)cc1` (configuration not stated), the Potency in [1] is 32.3 µM (active) and 38.7 µM (active); in assay [2] it was 50.8 µM (active) and 48.4 µM (active) and inactive; in assay [4], 45.3 µM (active) and 48.4 µM (active) and 26.6 µM (active); in assay [6], 45.3 µM (active) and 54.3 µM (active); in [7], 40.4 µM (active) and 43.1 µM (active) and 26.6 µM (active); in assay [8], 54.3 µM (active) and 29.8 µM (active). Moreover, in assay [12], the Potency is 50.8 µM (active) and 54.3 µM (active). Moreover, the Potency result in assay [5], in assay [9] and in assay [13] was “inactive” each time.
For `C[C@H]1O[C@@H](O[C@H]2[C@@H](O)C[C@H](O[C@H]3[C@@H](O)C[C@H](O[C@H]4CC[C@@]5(C)[C@H](CC[C@@H]6[C@@H]5CC[C@]5(C)[C@@H](C7=CC(=O)OC7)CC[C@]65O)C4)O[C@@H]3C)O[C@@H]2C)C[C@H](O)[C@@H]1O`, the Potency was 0.0621 µM (active) in assay [1]; 43.5 nM (active) and 75 nM (active) in assay [4]; 0.0975 µM (active) in [6]; 77.4 nM (active) and 422 nM (active) in assay [8]; 97.5 nM (active) and 168 nM (active) in assay [10]. Further, the Potency entry in [18], in assay [5], in [9], in assay [11] and in assay [13] was “inactive” throughout.
With `COC[C@H](C)N(C(=O)CCl)c1c(C)csc1C`, the Potency entry in assay [1], in assay [18], in [4], in [5], in assay [6] and in assay [7] was “inactive” in each case. Further, the Potency result in assay [10] and in assay [11] was “inactive” in each case.
Consider `O=[N+]([O-])c1ccc(Oc2ccc(C(F)(F)F)cc2[N+](=O)[O-])cc1`, for which the Potency entry in assay [1], in assay [18], in assay [5], in [7], in [8] and in assay [10] was “inactive” throughout. Further, the Potency result in assay [13] is “inactive”.

These data come from PubChem BioAssay (Tox21).
